# Reference: the supplement of paper PMC10338343
# ± gives the standard deviation.
# Experiments:
# [1] = system: MILI (PIWIL2) piRISC loaded with L1MC piRNA (26 nt); assay: pre-steady-state target cleavage rate (min^-1); guide: L1MC piRNA 5'p-UAACUAAAUACUAUGCAAGCUGUAGG; higher = faster piRNA-guided slicing of the target;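 also: 1 nM active piRISC with 0.1 nM target library at 33 °C single turnover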
# Summary of the method: (§1)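 A transcribed, DNA-blocked target RNA library […] was incubated at 33 °C for 0–8 or 0–960 min with 1 nM active affinity-purified piRISC carrying one synthetic guide, in HEPES–potassium acetate buffer with or without 500 nM GTSF1 partner protein. Uncleaved targets were then sequenced and normalised to depth and to weakly complementary targets. Data from three trials were pooled, with k3 capped at 0.0001 min^-1, and a burst-and-steady-state fit yielded the pre-steady-state cleavage rate.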
# [2] = system: EfPiwi piRISC loaded with L1MC piRNA (26 nt); assay: pre-steady-state target cleavage rate (min^-1); auxiliary factor: 500 nM Ephydatia muelleri Gtsf1; guide: L1MC piRNA 5'p-UAACUAAAUACUAUGCAAGCUGUAGG; MIWI and MILI are mouse PIWI proteins and EfPiwi is from a freshwater sponge; tags in brackets are library labels; higher = faster piRNA-guided slicing of the target
# Summary of the method: as §1
# [3] = auxiliary factor: none (no GTSF1)
# [4] = auxiliary factor: 500 nM mouse GTSF1
Sequence,"pre-steady-state target cleavage rate [1, 3]","pre-steady-state target cleavage rate [1, 4]",pre-steady-state target cleavage rate [2]
UCCUGGAUGUCGAACGAUAGUGAUUUAGUUA,< 0.0001,–,–
UCCUCCUACAGCUUGCAUAGGUAUUUAGUUA,0.00373 ± 0.0024,–,–
UCCUGGAUGUGCUUGCAUAGUAUUUGAGUUA,–,0.123 ± 0.024,0.0118 ± 0.0069
UCCUGGAUGACCUAGCAUAGUAUUUAGUUA,–,0.0953 ± 0.022,0.0121 ± 0.0072
UCCUGGUUCAGCUUGCAUAGUAUUUAGAAA,–,0.114 ± 0.022,0.00471 ± 0.003
UCCUGGAUGAGCUAGCAUAGUAUUUUGUUA,–,0.159 ± 0.036,0.00327 ± 0.003
UCCUCCUUCAGCUUGCAUAGUAUUUACAAA,–,0.13 ± 0.029,0.00379 ± 0.0027
UCCUGGAUCAGCUUGCAUAGUAUUUUCAAA,–,0.0677 ± 0.013,0.00307 ± 0.0027
UCCUGCUAGAGCUUGCAUAGUUUUUAGUUA,–,0.0598 ± 0.012,0.00419 ± 0.0013
UCCUCCUACAGCUUGCAUAGUAUAAAGAAA,–,0.0951 ± 0.023,0.00289 ± 0.0018
UCCUGCUUCAGCUUGCAUAGUAUUUACAAA,–,0.212 ± 0.047,0.00462 ± 0.0025
UCCUGCAUCAGCUUGCAUAGUAUUUUCAAA,–,0.118 ± 0.029,0.00236 ± 0.0016
UCCUGCUACAGCUUGCAUAGAUUUAGUUA,–,0.00937 ± 0.0054,0.00286 ± 0.0015
UCCUCCUACACCUUGCAUAGUAUUUAGAAA,–,0.226 ± 0.05,0.00377 ± 0.0021
UCCUGGAUGAGCUUGCAUAGUAAUUAGUAA,–,0.219 ± 0.042,0.00197 ± 0.0019
UCCUGCAUGAGCUUGCAUAGUAUUUACAAA,–,0.0926 ± 0.026,0.00266 ± 0.0017
UCCUGCUACAGCUUGCAUAGUAUAAUGUUA,–,0.166 ± 0.022,0.00304 ± 0.002
UCCUGGAACAGCUUGCCAUAGUAUUUAGUUA,–,0.163 ± 0.018,0.0042 ± 0.0019
UCCUGGAUGAGCUUGCAUAGUAUUUAGAUUA,–,0.165 ± 0.048,0.00336 ± 0.002
UCCUGGUACAGCUUGCAUAGUAAUUAGAUA,0.00338 ± 0.0033,–,0.00477 ± 0.0031
UCCUCCAUCAGCUUGCAUAGUAUUUAGAAA,–,0.0615 ± 0.017,0.00539 ± 0.0026
UCCUGCUACAGCUUGCAUACUAUUUACUUA,–,0.0359 ± 0.011,0.00325 ± 0.0023
UCCUGGUAGUGCUUGCAUAGUAUUUAGAAA,–,0.0343 ± 0.013,0.00197 ± 0.0017

Sequence,"pre-steady-state target cleavage rate [1, 3]","pre-steady-state target cleavage rate [1, 4]",pre-steady-state target cleavage rate [2]
UCCUGCUACAGCUUGCAUAGUAUUUUGUAA,–,0.107 ± 0.032,0.00356 ± 0.0022
UCCUGCUACAGCUUGCAUAGUAUAUAGAAA,–,0.0314 ± 0.01,0.00298 ± 0.0025
UCCUGCUACAGCUUGCAUAGUAUAUACAAA,–,0.0701 ± 0.019,0.00238 ± 0.0022
UCCUGGAACAGCUUGCAUAGGUAUUUAGUUA,0.00517 ± 0.0026,–,0.00262 ± 0.0026
UCCUCCAUCAGCUUGCAUAGUAUUUACAAA,–,0.0667 ± 0.017,0.00282 ± 0.0024
UCCUGGUACACCUUGCAUAGUAUUUAGAAA,–,0.13 ± 0.043,0.0037 ± 0.0035
UCCUCCUACAGCUUCCAUAGUAUUUAGUUA,–,0.0831 ± 0.025,0.0042 ± 0.0019
UCCUGCUACAGCUUGCAUAGUAAUUAGUAA,–,0.133 ± 0.025,0.00441 ± 0.0018
UCCUCCUACAGCUUGCAUAGUAUGUAGUUA,–,0.041 ± 0.015,0.00354 ± 0.0013
UCCUGCUACAGCAUGCAUAGAAUUUAGUUA,–,0.0922 ± 0.021,0.00243 ± 0.002
UCCUCCUACAGCUUGCAUAUAUUUAGUUA,–,0.0398 ± 0.0083,0.00725 ± 0.0034
UCCUCCUACAGCUUGCAUAGUAUUUAGCUUA,–,0.253 ± 0.075,0.00683 ± 0.0027
UCCUGGAUGAGCUUGCCAUAGUAUUUAGUUA,–,0.0808 ± 0.016,0.0035 ± 0.0026
UCCUGCUACAGCUUGCAUAGUAUUUAAUUA,–,0.126 ± 0.03,0.00612 ± 0.0025
UCCUGGAACAGCUUGCAUAGUUUUUAGAUA,–,0.0168 ± 0.0068,0.00205 ± 0.0016
UCCUGGUACAGCUUGCAUAGUAUUAACAAA,–,0.0231 ± 0.0084,0.00261 ± 0.0023
UCCUGCUACAGCUUGCAUAGUAUUAAGAUA,–,0.019 ± 0.0078,0.00501 ± 0.0016
UCCUCCUACAGCUUGCAUAGAAUUUACAAA,–,0.0431 ± 0.015,0.00295 ± 0.0029
UCCUCCUACAGCUUGCAUAGUAAUUACUUA,–,0.0937 ± 0.025,0.005 ± 0.0027
UCCUCGUACAGCUUGCAUAGUAUUUUCAAA,–,0.0759 ± 0.02,0.0038 ± 0.0029
UCCUGCUACAGCUUGCAUAGAAUUUAGAUA,–,0.0657 ± 0.021,0.00319 ± 0.0012
UCCUGCUACAGCUUGCAUAGUAUUUAGUAA,–,0.182 ± 0.024,0.00553 ± 0.0022
